# Test results published in the supplement of paper PMC3334620.
# The full ranking holds about 33,000 sequences; the median of “E-score (-0.5 to 0.5)” is about -0.0014, and the highest 2% start at about 0.25. The full list was thinned out, with the highest values kept by preference.
# Biological target: T1, Cad1 (UniProt P24813)
# T1 sequence: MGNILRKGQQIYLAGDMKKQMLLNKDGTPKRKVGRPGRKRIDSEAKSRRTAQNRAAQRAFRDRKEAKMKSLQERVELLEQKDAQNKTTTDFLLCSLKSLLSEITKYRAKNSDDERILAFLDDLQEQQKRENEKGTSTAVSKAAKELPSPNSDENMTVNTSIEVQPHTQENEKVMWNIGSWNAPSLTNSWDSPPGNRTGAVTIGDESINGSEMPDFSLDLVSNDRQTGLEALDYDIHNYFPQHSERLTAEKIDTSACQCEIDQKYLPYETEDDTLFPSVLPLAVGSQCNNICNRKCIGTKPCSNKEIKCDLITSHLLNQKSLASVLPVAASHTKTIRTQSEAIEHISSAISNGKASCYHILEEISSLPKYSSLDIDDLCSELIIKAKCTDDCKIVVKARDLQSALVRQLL
# Experiment: PBM E-score (8-mer binding enrichment) (E-score (-0.5 to 0.5)); higher = stronger / more preferred TF binding
# Conditions: protein concentration: 100 nM; construct: GST-full length
# Description: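 Universal 'all 10-mer' protein binding microarrays (Agilent AMADID 015681) probed with GST-tagged S. cerevisiae TFs (full-length or DBD) made by in vitro transcription/translation (PURExpress), about 100-200 nM. Bound TF was detected with fluorescent anti-GST. Each ungapped 8-mer (which stands for itself and its reverse complement) is scored by the PBM enrichment score (E-score), a modified Wilcoxon-Mann-Whitney statistic from -0.5 to +0.5, computed with the Universal PBM Analysis Suite. Scale: above 0.35 generally sequence-specific binding.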
row,Sequence,PBM E-score
1,ACATAACC,-0.0477
2,ACCAGAGG,-0.164
3,AGTCAGGA,0.141
4,ACCAACGT,0.0535
5,ATTATTAA,0.384
6,GTATAAGA,-0.0708
7,GGTAACAA,0.261
8,GATTAACA,0.163
9,ACAAATTA,0.295
10,CTCGGCAG,0.136
11,GGAGCGCC,-0.252
12,AGCTGCGC,0.0681
13,AGTGTTAA,0.255
14,ATATCAGG,0.00611
15,CTCTCCTA,-0.129
16,CCGGACTA,-0.0508
17,AGTAATTA,0.283
18,GTAATCTA,0.268
19,AGCGGATA,-0.0234
20,AAATATAC,-0.0915
21,TCTTCAAA,-0.0389
22,CGTCCGGA,0.099
23,AGACCTAT,0.111
24,AGATTACT,0.184
25,AGCAACGG,0.0958

row,Sequence,PBM E-score
1,ACTATTAA,0.123
2,GCGGGTAC,0.0345
3,AACATAAG,0.261
4,TGGCGCAA,-0.0637
5,GGAAAAGA,-0.191
6,ATAATTAA,0.323
7,ATATTAAC,0.224
8,ATTACAAA,0.425
9,AATTTTCC,0.26
10,GCCGGGAC,-0.0972
11,AATCGATA,0.288
12,CCTTGTAA,0.049
13,ACCAGATG,-0.0464
14,AATTAGAG,0.0346
15,CCTCTGCG,-0.147
16,CGCGCTTA,0.262
17,ATATTACA,0.347
18,GTTGACTA,0.0212
19,CTAACGAA,0.153
20,CTCAACGA,-0.0873
21,ACTAATAC,0.301
22,CACCACAC,0.151
23,ATATCGTG,0.164
24,ATTGATTA,0.286
25,ATACTCTA,-0.0262

row,Sequence,PBM E-score
1,GGGTAGAC,-0.191
2,ACGCGTAA,0.176
3,AAGCGCTT,0.421
4,CCAGAAGC,-0.248
5,ATGTTAAC,0.0833
6,CTGGACGC,0.069
7,CAGCGGCA,-0.0412
8,AACAATAC,0.135
9,CACAGCCG,0.0914
10,GTAATATA,0.327
11,ACCCTCTC,-0.183
12,GACTGCGC,-0.0924
13,GGCGCTCA,0.149
14,ACACAGCC,0.0823
15,ACAGAAAG,-0.0964
16,CGCTCAAA,0.0635
17,CCGTTCCC,-0.0828
18,AGCCATAT,-0.0728
19,GGTCGCTA,-0.112
20,ACTGCATC,-0.00501
21,CGATCGAA,0.106
22,AGTGGTAC,-0.103
23,GACAAGAA,0.0396
24,AATCCGGG,-0.0636
25,GACATTCC,-0.0262

row,Sequence,PBM E-score
1,ATAGGCAT,-0.202
2,CAGTAATA,0.249
3,AGGCTACA,0.00724
4,ATGGTCCC,-0.189
5,GGAAAGAA,-0.177
6,ACACAACT,0.0775
7,ACTCGTAA,0.292
8,ACTTATCT,0.0827
9,ACACAATC,0.0563
10,CCGGAAAC,0.125
11,ATATCCCA,0.0408
12,GATTGAGC,0.0444
13,GGCGTCCC,-0.213
14,CGATATTA,0.352
15,AAAGCGCA,-0.0636
16,TCGTCTAA,-0.0389
17,GACAAGTC,0.00519
18,ACGAGACC,-0.00034
19,GGATGCAC,-0.0779
20,AACGCGCT,0.0463
21,CCGCTGTC,0.00182
22,CGAAATCA,0.306
23,AGCTAGCT,0.162
24,GATCGCGA,0.132
25,CATTGAGA,-0.109

row,Sequence,PBM E-score
1,ATGCATCG,0.114
2,ATGCCGTC,-0.0686
3,ATTCCTTC,0.105
4,CTTCGCGA,0.143
5,CATAATCA,0.175
6,ACCCGCGT,-0.00317
7,ATAAGCGC,0.139
8,GCGGGTCC,-0.207
9,GCTACATA,-0.00397
10,CTTAACTA,0.283
11,CTTAAGGA,0.0352
12,ATTGGTCC,0.0438
13,ACAGCATG,-0.053
14,AAGACCTT,-0.0766
15,TAGTAAGA,0.265
16,CGATAATC,-0.016
17,GTTACTAA,0.374
18,ATAAGATA,0.264
19,CGAACAAG,0.128
20,CCAAAATA,0.147
21,ATCGCGCC,0.143
22,GCGCGCGA,0.265
23,CATGCATG,0.252
24,CCGATGGC,-0.118
25,GTGACCAA,0.0231

row,Sequence,PBM E-score
1,ATTTCCGC,0.123
2,ATATTACG,0.24
3,CATAACGG,-0.00107
4,TATTTTAA,0.107
5,GATAATGA,0.167
6,CCGAACAA,0.107
7,TTGGCAAA,0.121
8,CTCGCTCA,0.138
9,ATTTGTCC,0.253
10,AGAATGAT,0.0516
11,AGGCTGTA,-0.0168
12,GCGATCGA,0.248
13,ACGGAAAC,-0.0435
14,CCTCCATC,-0.237
15,ATATTATC,0.096
16,CGCAGACG,0.257
17,AAACGGAA,0.266
18,GAACAAAA,0.274
19,CACGCGAA,0.0527
20,GGTGGGTA,-0.0656
21,CGATCACG,0.273
22,GTGCCGAA,-0.0386
23,ACCCGCGC,0.256
24,CTAGATAG,0.0131
25,AATAATCA,0.218

row,Sequence,PBM E-score
1,ATAATTTA,0.236
2,ACCAAAAA,0.278
3,GGAATCGA,0.00927
4,GGAAATTA,0.208
5,CTCCTACC,-0.236
6,CATGACAA,0.165
7,AATCCCAG,0.0625
8,AATTAGAT,0.252
9,AGTCGACA,0.22
10,CTCGCTGA,0.0202
11,CCTTATCA,0.257
12,AAAGAACA,0.0562
13,GTTATATA,0.232
14,ATTTAGGA,0.0482
15,AGTATACA,0.207
16,AAATTTGG,0.075
17,CCCAAGAG,-0.132
18,CATTACGA,0.0111
19,AAAAAATT,0.12
20,TAATATCA,0.167
21,ATGTCACA,0.306
22,CAGATCGC,-0.038
